Results as given in article PMC7826789 (International Journal of Molecular Sciences, 2021).

system: T1, CDK11; details: Compound Concentration (nM):1000
T1 construct: gene CDK19
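Also: KINOMEscan scanMAX binding as percent activity remaining versus control; lower means stronger binding.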

SMILES | Percent Control [%]
NS(=O)(=O)c1ccc(N/N=C2\C(=O)Nc3ccc(C(=O)NCCc4c[nH]cn4)cc32)cc1 [GW300660X] | 100
NS(=O)(=O)c1ccc(N/N=C2\C(=O)Nc3ccc(-c4cnco4)cc32)cc1 [GW276655] | 100
NS(=O)(=O)c1ccc(Nc2ncc(-c3ccccc3)o2)cc1 [GW572399X] | 100
C/C(Nc1ccc(S(N)(=O)=O)cc1)=C1/C(=O)Nc2ccccc21 [GW335962X] | 100
Cl.O=S1CCN(Cc2ccc(-c3ccc4ncnc(Nc5ccc(OCc6ccccc6)c(F)c5)c4c3)o2)CC1 [GW576924A] | 100
CN(C)c1cc2c(Nc3ccc4c(cnn4Cc4ccccc4)c3)ncnc2cn1 [GW282974X] | 99
CCn1c(-c2nonc2N)nc2c(C#CC(C)(C)O)nc(OCCNC)cc21.Cl [GSK949675] | 100
CC(C)COC(=O)c1ccc2c(c1)/C(=C/Nc1ccc(S(N)(=O)=O)cc1)C(=O)N2 [GW416981X] | 100
CC1=C(C(=O)Nc2ccc3[nH]ncc3c2)C(c2ccc(Cl)c(Cl)c2)CC(=O)N1 (stereo not drawn) [GSK299115A] | 91
NS(=O)(=O)c1ccc(N/N=C2\C(=O)Nc3ccc(Cl)cc32)cc1 [GW280670X] | 100
COc1cc(C=NNc2ncnc3c2cnn3-c2ccccc2)ccc1O [GW513184X] | 100
COc1cc2ncnc(Nc3ccc4c(cnn4Cc4ccccc4)c3)c2cc1OC.Cl [GW282449A] | 100
COC(=O)Nc1nc2ccc(Oc3ccc(NC(=O)Nc4cc(C(F)(F)F)ccc4F)cc3)cc2s1.Cl [GW693917A] | 5.3
NS(=O)(=O)c1ccc(N/N=C2\C(=O)Nc3ccc(C(=O)NCc4ccncc4)cc32)cc1 [GW300657X] | 100
Cl.O=C(Nc1ccc(Oc2ccc3[nH]c(NC(=O)c4ccco4)nc3c2)cc1)Nc1cc(C(F)(F)F)ccc1F [GW683134A] | 13
COc1ccccc1-c1cc(/C=C2\C(=O)Nc3ncc(Br)cc32)cc(Br)c1O [GW442130X] | 62
CN1CCN(C(=O)c2ccc(NC(=O)Nc3ccc(N(C)c4ccnc(Nc5ccc(CS(C)(=O)=O)cc5)n4)cc3)cc2)CC1.Cl [GW830263A] | 100
Cc1cc(O)cc(C)c1/C=C/c1cncc(C(N)=O)c1 [GW435821X] | 100
